Measurements as given in the supplement of paper PMC4466140.

B1: unnamed (peptide)
chain: NRLRKRLNLPSEISI

The binders below were run against AgAbp1 (assay: SPOT peptide array binding signal intensity (averaged, normalized) (arbitrary units (background-subtracted, floor 0; scale differs between SH3 domains)); higher = stronger binding of the SH3 domain to the peptide).
Protocol: (§1)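 GST-tagged SH3 domains from S. cerevisiae (Sc), A. gossypii (Ag), C. albicans (Ca) and S. pombe (Sp) were incubated at 10 ug/ml overnight at 4 C on cellulose SPOT membranes carrying 292 synthetic 15-mer peptides mined from the S. cerevisiae proteome (cysteines replaced by serines). Binding was detected with anti-GST antibody, HRP secondary and chemiluminescence, quantified with Genespotter, and reported as normalized spot intensities averaged over biological replicates.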
B1 was tested, and the “SPOT peptide array binding signal intensity” value was 52.

Each binder was assayed against AgBbc1 in the same assay as above.
Protocol: as §1
B1 was tested, and the “SPOT peptide array binding signal intensity” value was 2.

These binders were tested against AgBem1-D1 in the same assay as above.
Protocol: as §1
For B1, the “SPOT peptide array binding signal intensity” value was 126.

Each binder was assayed against AgBzz1-D1 in the same assay as above.
Protocol: as §1
B1 was tested, and the “SPOT peptide array binding signal intensity” value was 7.

Each binder was assayed against AgBzz1-D2 in the same assay as above.
Protocol: as §1
For B1, the “SPOT peptide array binding signal intensity” value was 9.

Each binder was assayed against AgCyk3 in the same assay as above.
Protocol: as §1
With B1 the “SPOT peptide array binding signal intensity” value was 1.

These binders were tested against AgFus1 in the same assay as above.
Protocol: as §1
B1 was tested, and the “SPOT peptide array binding signal intensity” value was 444.

Each binder was assayed against AgHof1 in the same assay as above.
Protocol: as §1
For B1, the “SPOT peptide array binding signal intensity” value was 45.2.

What follows are binders tested against AgHse1 in the same assay as above.
Protocol: as §1
In the case of B1, the “SPOT peptide array binding signal intensity” value is reported as 2040.

The binders below were run against AgLsb1 in the same assay as above.
Protocol: as §1
For B1, the “SPOT peptide array binding signal intensity” value was 36.2.

What follows are binders tested against AgLsb4 in the same assay as above.
Protocol: as §1
For B1, the “SPOT peptide array binding signal intensity” value was 21.5.

These binders were tested against AgMyo5 in the same assay as above.
Protocol: as §1
With B1 the “SPOT peptide array binding signal intensity” value was no more than 0.

Each binder was assayed against AgNbp2 in the same assay as above.
Protocol: as §1
In the case of B1, the “SPOT peptide array binding signal intensity” value is reported as 74.

Each binder was assayed against AgRvs167 in the same assay as above.
Protocol: as §1
With B1 the “SPOT peptide array binding signal intensity” value was 4.67.

What follows are binders tested against AgSho1 in the same assay as above.
Protocol: as §1
For B1, the “SPOT peptide array binding signal intensity” value was 26.5.

These binders were tested against AgSla1-D1-D2 in the same assay as above.
Protocol: as §1
In the case of B1, the “SPOT peptide array binding signal intensity” value is reported as 33.

The binders below were run against AgSla1-D3 in the same assay as above.
Protocol: as §1
With B1 the “SPOT peptide array binding signal intensity” value was 5.5.

The binders below were run against CaAbp1-D1 in the same assay as above.
Protocol: as §1
B1 was tested, and the “SPOT peptide array binding signal intensity” value was 649.

Each binder was assayed against CaAbp1-D2 in the same assay as above.
Protocol: as §1
B1 was tested, and the “SPOT peptide array binding signal intensity” value was 307.

Each binder was assayed against CaBbc1 in the same assay as above.
Protocol: as §1
With B1 the “SPOT peptide array binding signal intensity” value was 9.75.

What follows are binders tested against CaBem1-D1 in the same assay as above.
Protocol: as §1
With B1 the “SPOT peptide array binding signal intensity” value was 2.

The binders below were run against CaBzz1-D1 in the same assay as above.
Protocol: as §1
For B1, the “SPOT peptide array binding signal intensity” value was 10.

Each binder was assayed against CaBzz1-D2 in the same assay as above.
Protocol: as §1
B1 was tested, and the “SPOT peptide array binding signal intensity” value was 18.2.

The binders below were run against CaCyk3 in the same assay as above.
Protocol: as §1
For B1, the “SPOT peptide array binding signal intensity” value was 4.

Each binder was assayed against CaFus1 in the same assay as above.
Protocol: as §1
In the case of B1, the “SPOT peptide array binding signal intensity” value is reported as 1980.

Each binder was assayed against CaHof1 in the same assay as above.
Protocol: as §1
In the case of B1, the “SPOT peptide array binding signal intensity” value is reported as no more than 0.

Each binder was assayed against CaHse1 in the same assay as above.
Protocol: as §1
B1 was tested, and the “SPOT peptide array binding signal intensity” value was 95.2.

The binders below were run against CaLsb1 in the same assay as above.
Protocol: as §1
With B1 the “SPOT peptide array binding signal intensity” value was 5.5.

What follows are binders tested against CaLsb4 in the same assay as above.
Protocol: as §1
In the case of B1, the “SPOT peptide array binding signal intensity” value is reported as 14.

What follows are binders tested against CaMyo5 in the same assay as above.
Protocol: as §1
In the case of B1, the “SPOT peptide array binding signal intensity” value is reported as 4.5.

These binders were tested against CaNbp2 in the same assay as above.
Protocol: as §1
In the case of B1, the “SPOT peptide array binding signal intensity” value is reported as 286.

These binders were tested against CaRvs167 in the same assay as above.
Protocol: as §1
In the case of B1, the “SPOT peptide array binding signal intensity” value is reported as 6.83.

Each binder was assayed against CaRvs167-3 in the same assay as above.
Protocol: as §1
In the case of B1, the “SPOT peptide array binding signal intensity” value is reported as 48.8.

Each binder was assayed against CaSho1 in the same assay as above.
Protocol: as §1
For B1, the “SPOT peptide array binding signal intensity” value was 353.

The binders below were run against CaSla1-D1-D2 in the same assay as above.
Protocol: as §1
In the case of B1, the “SPOT peptide array binding signal intensity” value is reported as 16.

The binders below were run against CaSla1-D3 in the same assay as above.
Protocol: as §1
In the case of B1, the “SPOT peptide array binding signal intensity” value is reported as 3.

The binders below were run against ScAbp1 in the same assay as above.
Protocol: as §1
With B1 the “SPOT peptide array binding signal intensity” value was 191.

The binders below were run against ScBbc1 in the same assay as above.
Protocol: as §1
B1 was tested, and the “SPOT peptide array binding signal intensity” value was 2.5.

These binders were tested against ScBem1-D1 in the same assay as above.
Protocol: as §1
B1 was tested, and the “SPOT peptide array binding signal intensity” value was 61.

Each binder was assayed against ScBzz1-D1 in the same assay as above.
Protocol: as §1
B1 was tested, and the “SPOT peptide array binding signal intensity” value was 21.

Each binder was assayed against ScBzz1-D2 in the same assay as above.
Protocol: as §1
In the case of B1, the “SPOT peptide array binding signal intensity” value is reported as 5.5.

What follows are binders tested against ScCyk3 in the same assay as above.
Protocol: as §1
In the case of B1, the “SPOT peptide array binding signal intensity” value is reported as 140.

Each binder was assayed against ScFus1 in the same assay as above.
Protocol: as §1
In the case of B1, the “SPOT peptide array binding signal intensity” value is reported as 524.

These binders were tested against ScHof1 in the same assay as above.
Protocol: as §1
B1 was tested, and the “SPOT peptide array binding signal intensity” value was 2.5.

What follows are binders tested against ScHse1 in the same assay as above.
Protocol: as §1
With B1 the “SPOT peptide array binding signal intensity” value was 2410.

Each binder was assayed against ScLsb1 in the same assay as above.
Protocol: as §1
In the case of B1, the “SPOT peptide array binding signal intensity” value is reported as 22.5.

The binders below were run against ScLsb2 in the same assay as above.
Protocol: as §1
For B1, the “SPOT peptide array binding signal intensity” value was no more than 0.

What follows are binders tested against ScLsb3 in the same assay as above.
Protocol: as §1
With B1 the “SPOT peptide array binding signal intensity” value was 57.

Each binder was assayed against ScLsb4 in the same assay as above.
Protocol: as §1
For B1, the “SPOT peptide array binding signal intensity” value was 7.

What follows are binders tested against ScMyo3 in the same assay as above.
Protocol: as §1
For B1, the “SPOT peptide array binding signal intensity” value was no more than 0.

These binders were tested against ScMyo5 in the same assay as above.
Protocol: as §1
In the case of B1, the “SPOT peptide array binding signal intensity” value is reported as 2.5.

The binders below were run against ScNbp2 in the same assay as above.
Protocol: as §1
For B1, the “SPOT peptide array binding signal intensity” value was 70.

Each binder was assayed against ScPex13 in the same assay as above.
Protocol: as §1
For B1, the “SPOT peptide array binding signal intensity” value was 0.5.

What follows are binders tested against ScRvs167 in the same assay as above.
Protocol: as §1
For B1, the “SPOT peptide array binding signal intensity” value was 2.5.

Each binder was assayed against ScSho1 in the same assay as above.
Protocol: as §1
With B1 the “SPOT peptide array binding signal intensity” value was 662.

These binders were tested against ScSla1-D1-D2 in the same assay as above.
Protocol: as §1
B1 was tested, and the “SPOT peptide array binding signal intensity” value was 19.5.

Each binder was assayed against ScSla1-D3 in the same assay as above.
Protocol: as §1
B1 was tested, and the “SPOT peptide array binding signal intensity” value was 12.5.

These binders were tested against SpAbp1-D1 in the same assay as above.
Protocol: as §1
B1 was tested, and the “SPOT peptide array binding signal intensity” value was 293.

Each binder was assayed against SpBbc1 in the same assay as above.
Protocol: as §1
B1 was tested, and the “SPOT peptide array binding signal intensity” value was 6.

These binders were tested against SpBzz1-D1 in the same assay as above.
Protocol: as §1
B1 was tested, and the “SPOT peptide array binding signal intensity” value was 11.

What follows are binders tested against SpBzz1-D2 in the same assay as above.
Protocol: as §1
With B1 the “SPOT peptide array binding signal intensity” value was 1.5.

The binders below were run against SpCyk3 in the same assay as above.
Protocol: as §1
B1 was tested, and the “SPOT peptide array binding signal intensity” value was no more than 0.

These binders were tested against SpHof1 in the same assay as above.
Protocol: as §1
With B1 the “SPOT peptide array binding signal intensity” value was 60.

What follows are binders tested against SpHof1-2 in the same assay as above.
Protocol: as §1
With B1 the “SPOT peptide array binding signal intensity” value was 7.

The binders below were run against SpHof1-3 in the same assay as above.
Protocol: as §1
With B1 the “SPOT peptide array binding signal intensity” value was 708.

Each binder was assayed against SpHse1 in the same assay as above.
Protocol: as §1
With B1 the “SPOT peptide array binding signal intensity” value was 2460.

Each binder was assayed against SpLsb1 in the same assay as above.
Protocol: as §1
In the case of B1, the “SPOT peptide array binding signal intensity” value is reported as 96.8.

Each binder was assayed against SpLsb4 in the same assay as above.
Protocol: as §1
B1 was tested, and the “SPOT peptide array binding signal intensity” value was 29.

What follows are binders tested against SpMyo1 in the same assay as above.
Protocol: as §1
B1 was tested, and the “SPOT peptide array binding signal intensity” value was 5.

Each binder was assayed against SpNbp2 in the same assay as above.
Protocol: as §1
With B1 the “SPOT peptide array binding signal intensity” value was 71.

These binders were tested against SpPex13 in the same assay as above.
Protocol: as §1
In the case of B1, the “SPOT peptide array binding signal intensity” value is reported as 7.5.

What follows are binders tested against SpRvs167 in the same assay as above.
Protocol: as §1
In the case of B1, the “SPOT peptide array binding signal intensity” value is reported as 2.33.

These binders were tested against SpSla1-D1-D2 in the same assay as above.
Protocol: as §1
With B1 the “SPOT peptide array binding signal intensity” value was no more than 0.

Each binder was assayed against SpSla1-D3 in the same assay as above.
Protocol: as §1
In the case of B1, the “SPOT peptide array binding signal intensity” value is reported as 3.
